Like-named read-outs stand apart in the source and are kept apart here.
Tests used:
Conditions in all cases: n = 1
SIK2 = test system: SIK2
SIK = test system: SIK
SLK = test system: SLK
SNARK = test system: T1, SNARK
T1 construct: gene NUAK2

SNRK = test system: SNRK
SRC = test system: SRC
SRMS = test system: SRMS
SRPK1 = test system: SRPK1
SRPK2 = test system: SRPK2
SRPK3 = test system: SRPK3
STK16 = test system: STK16
STK33 = test system: STK33
STK35 = test system: STK35
STK36 = test system: STK36
STK39 = test system: STK39
SYK = test system: SYK
SgK110 = test system: SgK110
TAK1 = test system: T2, TAK1
T2 construct: gene MAP3K7

TAOK1 = test system: TAOK1
TAOK2 = test system: TAOK2
[1] = concentration: 1 μM, replicates: in singlicate
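Also: KINOMEscan kinase panel screen.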

## Clc1cc(Cl)cc(Nc2ccnc(Nc3cc(Cl)cc(Cl)c3)n2)c1 [GSK175726]
SIK2; [1]
  %Inh: 0%
SIK; [1]
  %Inh: 8%
SLK; [1]
  %Inh: 8%
SNARK; [1]
  %Inh: 10%
SNRK; [1]
  %Inh: 0%
SRC; [1]
  %Inh: 49%
SRMS; [1]
  %Inh: 11%
SRPK1; [1]
  %Inh: 0%
SRPK2; [1]
  %Inh: 0%
SRPK3; [1]
  %Inh: 0%
STK16; [1]
  %Inh: 24%
STK33; [1]
  %Inh: 0%
STK35; [1]
  %Inh: 0%
STK36; [1]
  %Inh: 39%
STK39; [1]
  %Inh: 2%
SYK; [1]
  %Inh: 12%
SgK110; [1]
  %Inh: 0%
TAK1; [1]
  %Inh: 18%
TAOK1; [1]
  %Inh: 44%
TAOK2; [1]
  %Inh: 6%

## Cl.c1ccc(-c2n[nH]cc2-c2ccnc(-c3ccc(CN4CCOCC4)cc3)c2)nc1 [GW776245]
SIK2; [1]
  %Inh: 0%
SIK; [1]
  %Inh: 23%
SLK; [1]
  %Inh: 0%
SNARK; [1]
  %Inh: 0%
SNRK; [1]
  %Inh: 0%
SRC; [1]
  %Inh: 15%
SRMS; [1]
  %Inh: 0%
SRPK1; [1]
  %Inh: 0%
SRPK2; [1]
  %Inh: 0%
SRPK3; [1]
  %Inh: 41%
STK16; [1]
  %Inh: 17%
STK33; [1]
  %Inh: 0%
STK35; [1]
  %Inh: 0%
STK36; [1]
  %Inh: 9%
STK39; [1]
  %Inh: 0%
SYK; [1]
  %Inh: 16%
SgK110; [1]
  %Inh: 0%
TAK1; [1]
  %Inh: 0%
TAOK1; [1]
  %Inh: 0%
TAOK2; [1]
  %Inh: 5%

## COC(=O)c1c(-c2ccccc2)c2cc(C(=O)O)ccc2c(=O)n1Cc1ccccc1
SIK2; [1]
  %Inh: 0%
SIK; [1]
  %Inh: 0%
SLK; [1]
  %Inh: 16%
SNARK; [1]
  %Inh: 5%
SNRK; [1]
  %Inh: 0%
SRC; [1]
  %Inh: 0%
SRMS; [1]
  %Inh: 0%
SRPK1; [1]
  %Inh: 0%
SRPK2; [1]
  %Inh: 0%
SRPK3; [1]
  %Inh: 0%
STK16; [1]
  %Inh: 22%
STK33; [1]
  %Inh: 0%
STK35; [1]
  %Inh: 0%
STK36; [1]
  %Inh: 5%
STK39; [1]
  %Inh: 0%
SYK; [1]
  %Inh: 0%
SgK110; [1]
  %Inh: 14%
TAK1; [1]
  %Inh: 0%
TAOK1; [1]
  %Inh: 14%
TAOK2; [1]
  %Inh: 20%

## COc1ccc(CNC(=O)NC2CCN(c3ccnc(Nc4cc(OC)c(OC)c(OC)c4)n3)C2)cc1 (centres unmarked) [GSK1379748]
SIK2; [1]
  %Inh: 0%
SIK; [1]
  %Inh: 0%
SLK; [1]
  %Inh: 0%
SNARK; [1]
  %Inh: 25%
SNRK; [1]
  %Inh: 0%
SRC; [1]
  %Inh: 14%
SRMS; [1]
  %Inh: 0%
SRPK1; [1]
  %Inh: 11%
SRPK2; [1]
  %Inh: 31%
SRPK3; [1]
  %Inh: 0%
STK16; [1]
  %Inh: 54%
STK33; [1]
  %Inh: 0%
STK35; [1]
  %Inh: 0%
STK36; [1]
  %Inh: 0%
STK39; [1]
  %Inh: 1%
SYK; [1]
  %Inh: 21%
SgK110; [1]
  %Inh: 0%
TAK1; [1]
  %Inh: 0%
TAOK1; [1]
  %Inh: 0%
TAOK2; [1]
  %Inh: 0%

## Cc1ccc(NC(=O)Nc2cccc(C(F)(F)F)c2)cc1 [GSK955403]
SIK2; 1 µM
  %Inh: 0%
SIK; 1 µM
  %Inh: 0%
SLK; 1 µM
  %Inh: 5%
SNARK; 1 µM
  %Inh: 0%
SNRK; 1 µM
  %Inh: 0%
SRC; 1 µM
  %Inh: 15%
SRMS; 1 µM
  %Inh: 0%
SRPK1; 1 µM
  %Inh: 17%
SRPK2; 1 µM
  %Inh: 5%
SRPK3; 1 µM
  %Inh: 0%
STK16; 1 µM
  %Inh: 30%
STK33; 1 µM
  %Inh: 0%
STK35; 1 µM
  %Inh: 0%
STK36; 1 µM
  %Inh: 10%
STK39; 1 µM
  %Inh: 3%
SYK; 1 µM
  %Inh: 19%
SgK110; 1 µM
  %Inh: 0%
TAK1; 1 µM
  %Inh: 13%
TAOK1; 1 µM
  %Inh: 0%
TAOK2; 1 µM
  %Inh: 0%

## C[C@@H]1CCCCN1c1cc(-c2ccc3c(N)n[nH]c3c2)nc(N)n1 [GSK2258759]
SIK2; [1]
  %Inh: 0%
SIK; [1]
  %Inh: 0%
SLK; [1]
  %Inh: 0%
SNARK; [1]
  %Inh: 2%
SNRK; [1]
  %Inh: 0%
SRC; [1]
  %Inh: 0%
SRMS; [1]
  %Inh: 0%
SRPK1; [1]
  %Inh: 0%
SRPK2; [1]
  %Inh: 0%
SRPK3; [1]
  %Inh: 0%
STK16; [1]
  %Inh: 19%
STK33; [1]
  %Inh: 0%
STK35; [1]
  %Inh: 0%
STK36; [1]
  %Inh: 0%
STK39; [1]
  %Inh: 0%
SYK; [1]
  %Inh: 10%
SgK110; [1]
  %Inh: 0%
TAK1; [1]
  %Inh: 0%
TAOK1; [1]
  %Inh: 0%
TAOK2; [1]
  %Inh: 0%

## Cl.Oc1ccc(-c2nc(-c3ccccc3)[nH]c2-c2ccncc2)cc1 [SB-428218]
SIK2; [1]
  %Inh: 0%
SIK; [1]
  %Inh: 0%
SLK; [1]
  %Inh: 28%
SNARK; [1]
  %Inh: 0%
SNRK; [1]
  %Inh: 5%
SRC; [1]
  %Inh: 33%
SRMS; [1]
  %Inh: 7%
SRPK1; [1]
  %Inh: 0%
SRPK2; [1]
  %Inh: 0%
SRPK3; [1]
  %Inh: 3%
STK16; [1]
  %Inh: 16%
STK33; [1]
  %Inh: 0%
STK35; [1]
  %Inh: 0%
STK36; [1]
  %Inh: 0%
STK39; [1]
  %Inh: 0%
SYK; [1]
  %Inh: 24%
SgK110; [1]
  %Inh: 0%
TAK1; [1]
  %Inh: 0%
TAOK1; [1]
  %Inh: 0%
TAOK2; [1]
  %Inh: 0%

## CCCc1ccc(S(=O)(=O)NC2CCN(c3ccnc(Nc4ccc(F)cc4)n3)C2)cc1 (centres unmarked) [GSK1379715]
SIK2; [1]
  %Inh: 0%
SIK; [1]
  %Inh: 0%
SLK; [1]
  %Inh: 0%
SNARK; [1]
  %Inh: 0%
SNRK; [1]
  %Inh: 0%
SRC; [1]
  %Inh: 48%
SRMS; [1]
  %Inh: 0%
SRPK1; [1]
  %Inh: 0%
SRPK2; [1]
  %Inh: 17%
SRPK3; [1]
  %Inh: 6%
STK16; [1]
  %Inh: 6%
STK33; [1]
  %Inh: 0%
STK35; [1]
  %Inh: 0%
STK36; [1]
  %Inh: 0%
STK39; [1]
  %Inh: 13%
SYK; [1]
  %Inh: 0%
SgK110; [1]
  %Inh: 34%
TAK1; [1]
  %Inh: 0%
TAOK1; [1]
  %Inh: 0%
TAOK2; [1]
  %Inh: 0%

## COc1ccc(C2=C(Nc3cccc(C(=O)O)c3)C(=O)NC2=O)cc1 [SB-390765]
SIK2; [1]
  %Inh: 9%
SIK; [1]
  %Inh: 14%
SLK; [1]
  %Inh: 7%
SNARK; [1]
  %Inh: 8%
SNRK; [1]
  %Inh: 0%
SRC; [1]
  %Inh: 3%
SRMS; [1]
  %Inh: 21%
SRPK1; [1]
  %Inh: 0%
SRPK2; [1]
  %Inh: 0%
SRPK3; [1]
  %Inh: 19%
STK16; [1]
  %Inh: 10%
STK33; [1]
  %Inh: 0%
STK35; [1]
  %Inh: 13%
STK36; [1]
  %Inh: 22%
STK39; [1]
  %Inh: 0%
SYK; [1]
  %Inh: 25%
SgK110; [1]
  %Inh: 0%
TAK1; [1]
  %Inh: 21%
TAOK1; [1]
  %Inh: 28%
TAOK2; [1]
  %Inh: 28%

## COc1cc2ncnc(Nc3ccc4nc(-c5ccccc5)[nH]c4c3)c2cc1OC.Cl [GW282450]
SIK2; [1]
  %Inh: 2%
SIK; [1]
  %Inh: 0%
SLK; [1]
  %Inh: 30%
SNARK; [1]
  %Inh: 0%
SNRK; [1]
  %Inh: 0%
SRC; [1]
  %Inh: 0%
SRMS; [1]
  %Inh: 0%
SRPK1; [1]
  %Inh: 3%
SRPK2; [1]
  %Inh: 0%
SRPK3; [1]
  %Inh: 17%
STK16; [1]
  %Inh: 19%
STK33; [1]
  %Inh: 0%
STK35; [1]
  %Inh: 0%
STK36; [1]
  %Inh: 0%
STK39; [1]
  %Inh: 0%
SYK; [1]
  %Inh: 43%
SgK110; [1]
  %Inh: 0%
TAK1; [1]
  %Inh: 23%
TAOK1; [1]
  %Inh: 0%
TAOK2; [1]
  %Inh: 0%

From paper PMC5540273 (PLoS ONE, 2017)
